Assay outcomes as filed in PubChem BioAssay.
KDM5B inhibitor: KDM5B demethylase inhibition; KDM5B demethylase, FDH-coupled NADH fluorescence (FDH is formaldehyde dehydrogenase); Potency, µM (highest dose often 57.7 µM), actives largely listed as inhibitors; Q9UGL1; AID 1347165; hit rate 2.6% among 220,000; active = well fitted inhibition curve with a large enough effect; inconclusive = small, poorly fitted or top-dose-only effect; inactive = no such curve, though single readings can be large or run the other way; note: potency is the fitted concentration of half-maximal effect; 0% is about no effect; nearly all actives have a fitted effect of over 70% in size
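Compound dilutions met 200 nM (final) KDM5BΔAP for 10 min at room temperature before substrate addition. The substrate mix held 12.5 µM H3K4me3 with cofactors 25 µM α-ketoglutarate and 50 µM Fe²⁺. NADH signal gain over 30 min defined activity.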
IP6K1 inh: blocks human inositol hexakisphosphate kinase 1; IP6K1 kinase, ADP-Glo luminescence, 2 h; hits give low values; activity change, % (series mostly up to about 58 µM); AID 1645851; hit rate 0.81% among 140,000; in the data active = activity change below about -25%; note: % is set by controls: 0 for no effect and ±100 for the full control effect
Target sequence (Q92551 whole entry, looked up): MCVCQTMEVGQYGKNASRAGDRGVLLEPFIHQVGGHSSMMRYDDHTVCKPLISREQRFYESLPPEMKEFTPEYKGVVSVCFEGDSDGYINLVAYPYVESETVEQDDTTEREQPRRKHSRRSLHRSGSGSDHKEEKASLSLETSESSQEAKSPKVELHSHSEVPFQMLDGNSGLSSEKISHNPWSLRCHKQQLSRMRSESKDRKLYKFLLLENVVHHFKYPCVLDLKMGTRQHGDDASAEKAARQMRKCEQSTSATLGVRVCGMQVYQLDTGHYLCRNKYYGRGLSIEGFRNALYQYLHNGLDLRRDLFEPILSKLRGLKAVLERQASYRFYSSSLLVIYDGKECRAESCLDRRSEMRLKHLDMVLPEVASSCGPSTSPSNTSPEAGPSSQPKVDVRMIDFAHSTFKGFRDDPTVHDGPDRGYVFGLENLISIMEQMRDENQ
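ADP-Glo luminescence measures ADP made by human IP6K1 during a 2 h RT reaction with ATP/IP6 (mix at 1.3 mM/130 uM); top library doses 57.5 and 19.1 uM final.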
An asterisk follows results filed as active; i = inactive; ? = inconclusive; . = no result shown. Rows were chosen to be rich in hits. Some 2.8% of all compounds tested hit in one or more screens of this group.

SMILES	KDM5B inhibitor	IP6K1 inh
O=C(Nc1nc2ccccc2s1)c1ccc2c(c1)OCCN(CCC(F)(F)F)C2	32µM*	-11
CCCc1noc(-c2ccn3c(CNC(=O)c4ccc(C)c(C)c4)nnc3c2)n1	4.5µM*	13
CCOc1ccccc1CN1CCC2(CCN(C(=O)C(C)(C)C)CC2)Oc2ccccc21	?	9
CC(=O)Nc1cccc(-c2cnc3[nH]cc(CC(=O)N4CCOCC4)c3c2)c1	32µM*	5
CC(C)NC(=O)c1cc(-c2ccc(Cl)nc2)nc2c1cnn2C	56µM*	-12
CCCc1noc(-c2cccn3c(CNC(=O)c4ccc(C)cc4)nnc23)n1	25µM*	-1
C[S+](=O)([O-])N1CCC(Cn2ccc3c(N4CCOCC4)nc(-c4cccnc4)cc32)CC1	?	17
Cc1cccc(-n2nc(-c3c(C)nc4scc(CC(=O)NC5CC5)n4c3=O)cc2C)c1	25µM*	13
Cn1c(C(=O)NCCc2ccccn2)nc2nc(-c3ccccc3)c(Cl)cc21	35µM*	-1
O=C(N[C@H](c1cccs1)C1CC(O)C1)c1ccc(N2CCOCC2)cc1 (stereo partly specified)	i	12
CN1CCN(C(=O)CC[C@H]2CNC(=O)[C@@H]3[C@@H](CCN3Cc3ncc[nH]3)N2C)CC1	i	7
COc1cncc(Nc2ncc(-c3cccnc3)c3c2OCC3)c1	i	-20
CC(C)Oc1cccc(Cn2cnc3c2c(=O)n(C)c(=O)n3C)c1	i	.
CC(=O)NCCNc1cc(C)c2ccc(Cl)cc2n1	25µM*	56
O=C1CSC(c2cccc(C(F)(F)F)c2)N1c1cccc(Cl)c1 (stereo unspecified)	i	.
Cc1ccc2c(=O)cc(C(=O)Nc3nnc(C(C)C)s3)oc2c1C	i	.
COc1ccc(-c2nnc([C@H]3CCN(Cc4ncc[nH]4)C3)o2)cc1	35µM*	14
O=C(NCC1CC1)c1nc2c(o1)CCN(Cc1ccc(F)cc1F)CC2	i	8
COc1cccc(-c2cc(C(=O)NCCc3ccccn3)c3cnn(C)c3n2)c1	.	8
CC(Oc1ccccc1)C(=O)Nc1ccccc1C(=O)OCc1cc(=O)n2nc(C(C)C)sc2n1 (stereo unspecified)	?	-8
Cc1cccnc1CNC[C@H]1O[C@@H]2C[C@@H](CC(=O)N3CCOCC3)O[C@@H]2[C@@H]1O	?	0
Cc1ccc(-c2noc([C@@H]3Cc4nc[nH]c4CN3Cc3ccccc3)n2)cc1	?	-16
Cc1ccccc1C(=O)N1CCC(N2C(=O)c3c(c(C)nn3-c3ccccc3)C2C2CC2)C1 (stereo unspecified)	.	-3
COc1cccc(-c2cc(C(=O)NCc3cccc(C(F)(F)F)c3)c3cnn(C)c3n2)c1	.	3
CC1(COc2cccnc2)COc2ccc(C(=O)NCCOc3ccccc3)cc2N1 (stereo unspecified)	32µM*	7
SMILES	KDM5B inhibitor	IP6K1 inh
O=C1NCC2(CCCN(C(=O)c3cnc4c(O)cccn4c3=O)C2)O1 (stereo unspecified)	32µM*	-7
O=C(NCc1nnc2ccc(-c3ccccc3)nn12)c1cccc(C(F)(F)F)c1	32µM*	10
O=C(c1cnccn1)N1CCCC2(C1)Nc1cccnc1NC2=NCc1ccccc1 (stereo unspecified)	?	13
CN(C)S(=O)(=O)c1ccc(=O)n(CC(=O)c2c[nH]c3ccccc23)c1	i	.
CCCN(Cc1ccncc1)C(=O)c1cnc(-c2ccccn2)[nH]c1=O	10µM*	0
O=C(NCc1ccccn1)c1cccc(I)c1	i	.
Cc1ccccc1NC(=O)N1CCc2c(c3cc(F)ccc3n2C)C1	28µM*	-10
CN(C)Cc1nnc(C2CC(NC(=O)c3cc4ncccn4n3)C2)n1C (stereo unspecified)	?	10
CCCn1nc(C(=O)N(CC)CC2CCOC2)c2ccccc2c1=O (stereo unspecified)	i	.
Cc1ccc(-c2cc3c(ccn3C)c(C(=O)NCc3cccnc3)n2)cn1	i	7
COc1ncccc1-c1cc2[nH]ccc2c(C(=O)NCc2c(C)cc(C)[nH]c2=O)n1	i	-2
CNC(=O)c1cnn2c1CN(C(=O)c1ccccc1)CC2	i	8
Cc1ccc2c(C(=O)NCc3cc(F)cc(F)c3)cc(NC(=O)C(C)C)cc2n1	22µM*	18
O=C(CNc1cccc(F)c1)NCc1ccc(Cl)cc1	i	.
O=C(NCCN1CCOCC1)c1ccc(-c2ccc(N3CCCCC3)nc2)cc1	28µM*	-4
C=CCOC(=O)C1=C(C)N=C2SC=C(CC(=O)N3CCCC3)N2C1c1ccc(OC)cc1OC (stereo unspecified)	28µM*	4
O=C(Cc1c[nH]c2ncc(-c3ccccc3F)cc12)NCc1cccnc1	28µM*	-16
Cc1ccc(C2c3cc(OCc4nc(C(=O)NCC5CC5)co4)ccc3CCN2C(=O)C2CC2)cc1 (stereo unspecified)	i	1
N#Cc1cccc(-c2cn3c(n2)N(C(=O)c2ccsc2)CCC3)c1	18µM*	10
CNC(=O)C1CCCC1	i	.
CN(Cc1ccccc1NC(=O)C1(C)CC1(Cl)Cl)C1CCCCC1 (stereo unspecified)	i	.
Cc1nc(-c2ccccc2)sc1C(=O)N[C@H](C(=O)O)C(C)C	i	.
O=C1CC2(CCN(Cc3ccc(C(F)(F)F)cc3)CC2)Oc2ccccc21	?	18
CCc1ccc(-n2c(=O)c3c4c(sc3n(Cc3ccc(C)cc3)c2=O)CCC4)cc1	i	4
OC[C@]12CCCN[C@@H]1CCN(Cc1cccc(-c3ccccn3)c1)C2	i	4
SMILES	KDM5B inhibitor	IP6K1 inh
Cc1nc(CN2C[C@H](C(=O)N3CCN(c4ccccn4)CC3)C[C@@H]2c2ccc(F)cc2)cs1	28µM*	-3
Cc1ccc(-c2cc3c(=O)n(CCNC(=O)c4ccccc4F)ccn3n2)c(C)c1	i	0
O=C(O)c1ccc(O)c(Cl)c1	i	.
CCOc1ccc(C2Cn3nnc(-c4nc(-c5ccccc5OC)no4)c3CO2)cc1 (stereo unspecified)	?	-7
COc1ncccc1-c1cc2c(nc1OC)nc(CCc1ccccc1)n2C	?	10
CCc1ccc(C2N3CC4(CC)CN2CC(CC)(C3)C4=O)cc1 (stereo unspecified)	i	.
Nc1cccc(C(=O)O)c1[N+](=O)[O-]	i	.
Cc1ccc(CN2CCc3nc(C(=O)Nc4ccccc4)oc3CC2)cc1	35µM*	10
O=C(Cc1c[nH]c2ncc(-c3ccncc3)cc12)N1CCOCC1	i	-3
Nc1ncccc1CN1CC(COc2ccccc2)C2(C1)CN(c1ccccc1)C2 (stereo unspecified)	?	-13
CNS(=O)(=O)c1cc(-c2nn(C)c(=O)c3ccccc23)ccc1C	i	.
Cc1nc2scc(CC(=O)N3CCCC3)n2c(=O)c1-c1cc(C)n(-c2ccccc2F)n1	?	-7
COCCOCC(=O)N1CCC2(CC1)NCCc1c2[nH]c2ccc(OC)cc12	?	4
O=C1CCCCN1CCNc1ccc(-c2nc(-c3ccccc3F)no2)cn1	32µM*	10
